Source: PubChem BioAssay
G9a inh: qHTS Assay for Inhibitors of Histone Lysine Methyltransferase G9a | Histone-lysine N-methyltransferase EHMT2 (Homo sapiens), Q96KQ7 | Potency, µM (series often up to 102 µM), hits mostly inhibitors | 8.8% of 350,000 active | G9a H3K9 monomethylation, AlphaScreen, 2 h | AID 504332, 2011; note: nearly all actives have a fitted effect of over 75% in size
Target sequence (Q96KQ7 913-1193 limits assumed): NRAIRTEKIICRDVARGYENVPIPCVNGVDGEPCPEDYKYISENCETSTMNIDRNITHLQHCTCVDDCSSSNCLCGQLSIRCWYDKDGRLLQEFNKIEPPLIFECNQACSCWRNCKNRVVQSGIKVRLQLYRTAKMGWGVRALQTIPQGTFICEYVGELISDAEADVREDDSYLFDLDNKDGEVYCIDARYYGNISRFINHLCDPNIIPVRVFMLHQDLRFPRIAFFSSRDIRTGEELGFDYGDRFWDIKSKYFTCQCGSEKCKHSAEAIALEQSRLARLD
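Compounds were preincubated with 20 nM G9a for 15 min, after which biotinylated H3K9 peptide (500 nM) and SAM (20 uM) started a 2 h room-temperature reaction. Monomethylated product was quantified by antibody-based AlphaScreen chemiluminescence.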
HP1b binding inh: HTS for Inhibitors of HP1-beta Chromodomain Interactions with Methylated Histone Tails. Chromobox protein homolog 1 (Homo sapiens), P83916. AlphaScreen HP1-beta / biotin-H3K9me3 peptide binding. 0.56% of 390,000 active. Potency, µM (doses to about 114 µM), usual class: inhibitors; note: nearly all actives have a fitted effect of over 70% in size
Target sequence (P83916 whole entry, looked up): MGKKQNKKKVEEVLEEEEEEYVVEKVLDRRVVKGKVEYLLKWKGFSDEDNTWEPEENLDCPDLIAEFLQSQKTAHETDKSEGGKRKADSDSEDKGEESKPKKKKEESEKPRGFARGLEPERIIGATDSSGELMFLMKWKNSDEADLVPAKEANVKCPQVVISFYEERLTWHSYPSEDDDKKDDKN
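AlphaScreen: HP1-beta (50 nM) preformed 30 min with biotin-H3(1-18)K9me3 peptide (50 nM) in PBS pH 7.4, 0.01% Tween-20. Compound added for 30 min at RT, then streptavidin donor/nickel chelate acceptor beads (10 ug/mL) for 30 min.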
GLS inhibitor: qHTS for Inhibitors of Glutaminase (GLS). Glutaminase kidney isoform, mitochondrial (Homo sapiens), O94925. GLS enzymatic activity, qHTS titration. Potency, µM (highest dose often 45.5 µM), hits mostly inhibitors. 0.21% of 410,000 active. AID 624170, 2012
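hKGA in 45 mM KH2PO4 (pH 8.2), 0.02% Tween-20 with compound, then 1mM L-Glutamine (stock as added) plus glutamate oxidase/HRP/Amplex red coupling mix. Fluorescence read initially and after 30 min at RT; signal change reflects glutamate formation.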
BAZ2B block: qHTS Assay for Inhibitors of BAZ2B | Bromodomain adjacent to zinc finger domain protein 2B (Homo sapiens), Q9UIF8 | AlphaScreen BAZ2B-H3K14Ac peptide displacement | Potency, µM (doses to about 114 µM), most hits filed as inhibitors | 4.4% of 360,000 active; note: nearly all actives have a fitted effect of over 60% in size
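AlphaScreen luminescence quantifies BAZ2B engagement of H3K14Ac peptide; the protein and biotinylated peptide are both at 50 nM final, buffer PBS pH 7.4 with 0.01% Tween-20, all steps at room temperature.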
JMJD2A Tudor inh: qHTS Assay for Inhibitors of JMJD2A-Tudor Domain | AlphaScreen JMJD2A-Tudor / H3K4me3 peptide binding | Lysine-specific demethylase 4A (Homo sapiens), O75164 | 4.4% of 390,000 active | Potency, µM (highest dose often 114 µM), usual class: inhibitors; note: nearly all actives have a fitted effect of over 50% in size
Each line names hits and unclear results; the compound was inactive in the other large screens. Rows were chosen to be rich in hits. Some 10% of all compounds tested hit in one or more screens of this group. Calls come from the whole dose curve; as a rule, active = well fitted curve in the direction sought with a large enough effect; inconclusive = small, poorly fitted or top-dose-only effect, or another doubt; inactive = no such curve, though single readings can be large; an effect the other way counts as inactive or inconclusive.

O=C(O)c1cc(S(=O)(=O)Nc2cc(Cl)ccc2Oc2ccccc2)ccc1O	G9a inh 15.8µM
COc1cc(-c2nc(Cn3nnc(C(=O)Nc4cccc(Cl)c4)c3C)c(C)o2)cc(OC)c1OC	none
Cc1cccc(N2CC(C(=O)Nc3nnc(SCc4cccnc4)s3)CC2=O)c1 (configuration not stated)	G9a inh 45µM, JMJD2A Tudor inh inconclusive
O=C(Nc1ccc2oc(-c3cccnc3)nc2c1)c1ccc(-c2ccccc2)o1	G9a inh 11µM, BAZ2B block inconclusive, JMJD2A Tudor inh inconclusive
CC(C)N(Cc1cn[nH]c1-c1ccc(-c2ccccc2)cc1)Cc1nccn1C	G9a inh inconclusive, HP1b binding inh inconclusive, BAZ2B block 56µM, JMJD2A Tudor inh 56µM
O=C(c1cc(C(F)(F)F)cc(C(F)(F)F)c1)N1CCC2(CC1)CN(c1ccccc1)C2	none (no result: HP1b binding inh, GLS inhibitor, BAZ2B block, JMJD2A Tudor inh)
O=[N+]([O-])c1cc(S(=O)(=O)O)cc([N+](=O)[O-])c1NN(c1ccccc1)c1ccccc1	G9a inh 50µM, JMJD2A Tudor inh inconclusive
O=C(CN1CCN(CC(=O)c2ccc(F)cc2)CC1)Nc1ccccc1Cl	G9a inh 7.1µM
COc1cc(C(=O)N2CCN(c3ccc(Nc4ccccc4)nn3)CC2)cc(OC)c1OC	none
Cc1ccc(OCCCCn2ccnc2C)c(C)c1	G9a inh 2µM, HP1b binding inh inconclusive, BAZ2B block 22µM, JMJD2A Tudor inh 1µM
CCN(CC)P(=O)(Nc1ccccc1Br)c1ccc(N(C)C)cc1NC(=O)c1ccco1 (configuration not stated)	none
CCc1ccc[n+](-c2[nH]c(=O)sc2/C=N/N=C(\[O-])c2ccncc2)c1	G9a inh 39.8µM, BAZ2B block inconclusive
COCCNC(=O)c1ccc(-c2nc(CS(=O)(=O)c3ccccc3)c(C)o2)cc1	none
COc1ccc(-c2csc(C(C)(NC(C)=O)c3ccccc3)n2)cn1 (configuration not stated)	none (no result: G9a inh, HP1b binding inh, BAZ2B block, JMJD2A Tudor inh)
CCCOC(=O)Nc1nc(-c2ccc(C)cc2)c(C)s1	G9a inh 50µM
Cn1cc(-c2nc3cnc(Oc4ccccc4)nc3n(C)c2=O)c2ccccc21	none (no result: HP1b binding inh, GLS inhibitor, BAZ2B block, JMJD2A Tudor inh)
Cc1csc(CN(C)C(=O)CC2C(=O)NCCN2Cc2ccc(Cl)c(F)c2)n1 (configuration not stated)	G9a inh 40µM
O=C1c2sc3nc4n(c(=O)c3c2CCC1Br)CCCCC4 (configuration not stated)	HP1b binding inh inconclusive, BAZ2B block 50µM, JMJD2A Tudor inh 7.9µM
Cc1nn(C(C)c2n[nH]c(=S)n2-c2ccc(F)cc2)c(C)c1[N+](=O)[O-] (configuration not stated)	G9a inh 4.5µM, JMJD2A Tudor inh 25µM
O=C(Nc1cccc([N+](=O)[O-])c1)c1ccc2nc(N3C(=O)CCC3=O)sc2c1	G9a inh 11µM, BAZ2B block inconclusive (no result: GLS inhibitor)
Cc1cc(N=Nc2ccc(C)c(N=Nc3cc(C)c(N)cc3N)c2)c(N)cc1N	G9a inh 39.8µM, HP1b binding inh inconclusive, BAZ2B block 39.8µM, JMJD2A Tudor inh 50.1µM
CCN(CC)C(=O)c1sc2c(c1C)c(=O)n(-c1ccc(Cl)c(Cl)c1)c(=O)n2Cc1cc(=O)n2ccccc2n1	G9a inh inconclusive
COc1cccc(C2=NS(=O)(=O)N(C)C(C(=O)Nc3cccc(O)c3)=C2)c1	G9a inh 14µM
COc1ccc(Cl)cc1NC(=O)CN(C)C(=O)c1ccc(N2CCCCC2)c([N+](=O)[O-])c1	G9a inh 7.9µM, HP1b binding inh inconclusive, BAZ2B block inconclusive, JMJD2A Tudor inh inconclusive
O=C(Cc1c(F)cccc1Cl)NCC(=O)OCc1ccccc1	none
COc1nccnc1NS(=O)(=O)c1ccc(NC(=O)c2ccc(F)cc2)cc1	none
O=C(O)/C=C/C(=O)c1ccc2c(c1)NC(=O)CO2	G9a inh 3.2µM
c1cc[n+](CCC[n+]2ccccc2)cc1	G9a inh 11.2µM, JMJD2A Tudor inh inconclusive
Cc1cc(C)c2c(n1)sc1c(-c3ccccc3)c(C#N)c(N)nc12	G9a inh 7.9µM, JMJD2A Tudor inh inconclusive
CCN(CC(=O)Nc1ccc(C(=O)Nc2ccc(OC)cc2)cc1)Cc1nc2ccccc2c(=O)[nH]1	G9a inh 35.5µM
Cc1nc(SCc2ccc(C#N)cc2)n[nH]1	none (no result: G9a inh)
C#CC[N+](C)(C)C(C#Cc1ccccc1)CC=C (configuration not stated)	none
O=C(CC1CC2CCC1C2)N1CCN(S(=O)(=O)c2ccc(F)cc2)CC1 (configuration not stated)	none (no result: G9a inh, HP1b binding inh, BAZ2B block, JMJD2A Tudor inh)
O=C(c1ccc(F)cc1)N1CCN(Cc2ccccc2Br)CC1	G9a inh 10µM, HP1b binding inh inconclusive, BAZ2B block inconclusive, JMJD2A Tudor inh 25µM
COc1ccc(NS(=O)(=O)c2ccc(NC(=S)NC(=O)c3ccc(Br)cc3)cc2)nn1	G9a inh 18µM, BAZ2B block inconclusive, JMJD2A Tudor inh inconclusive
CCc1ccc2nc(N3CCC(C(=O)NCCC(C)C)CC3)sc2c1	G9a inh 14µM
O=C(CNCC1CCCO1)Nc1ccccc1N1CCCCCC1 (configuration not stated)	G9a inh 45µM, BAZ2B block inconclusive, JMJD2A Tudor inh inconclusive
COc1cc(Cl)c(C)cc1NC(=O)C(OC(=O)CNC(=O)c1ccccc1)c1ccccc1 (configuration not stated)	none (no result: G9a inh, HP1b binding inh, GLS inhibitor, BAZ2B block)
COc1ccc(C(=O)N2CCCCC2CCN2CCOCC2)cc1 (configuration not stated)	none
COc1ccc(OC)c(C(O)c2coc3ccc(O)c(CN(C)C)c23)c1 (configuration not stated)	G9a inh inconclusive
Cc1ccc(S(=O)(=O)N2CCOCC2)cc1C(=O)OCCOc1cccc(Cl)c1	none
CCOc1ccc(CNC(=O)c2cnc3sc(N4CCC(C)CC4)nn3c2=O)cc1OC	none
O=C1C(Cl)=C(NCc2cccnc2)C(=O)c2ccccc21	G9a inh inconclusive, BAZ2B block 50µM
CC1Nc2ccc(C(=O)NC3CCCCC3)cc2NC1=O (configuration not stated)	G9a inh 35.5µM
CC1=C(C(=O)OC(C)C)C(c2ccco2)NC(=O)N1 (configuration not stated)	BAZ2B block inconclusive, JMJD2A Tudor inh inconclusive
COc1ccc(-c2csc(NC(=O)c3c(C)noc3C)n2)cc1OC	none (no result: G9a inh, HP1b binding inh, BAZ2B block, JMJD2A Tudor inh)
CN(C)c1ccc(C(=S)NC2CCCCC2)cc1	G9a inh 5.62µM, HP1b binding inh inconclusive, JMJD2A Tudor inh inconclusive
Cn1cc(CN2CC3C[C@@H]4CC2C[C@H](C3)C4)c(-c2ccc3c(c2)OCCO3)n1	G9a inh 50.1µM, BAZ2B block inconclusive
O=C(O)c1ccccc1C(=O)Nc1ccc(Oc2ccccc2)cc1	none (no result: G9a inh)
COc1ccccc1N1CCN(/N=C/c2cc(OC)c(OC)c(OC)c2)CC1	G9a inh inconclusive, HP1b binding inh inconclusive, BAZ2B block inconclusive, JMJD2A Tudor inh inconclusive
Cc1ccc(N=Nc2ccc(O)c3ncccc23)cc1C	G9a inh inconclusive, JMJD2A Tudor inh inconclusive
O=C(O)c1ccc(COc2ccccc2/C=C2/NC(=O)N(c3cccc(Cl)c3)C2=O)cc1	HP1b binding inh inconclusive, BAZ2B block 79.4µM, JMJD2A Tudor inh inconclusive
CCOCCCNC(=O)c1cc(=O)[nH]c2ccc(S(=O)(=O)N3CCCC3)cc12	none
Cc1nnc(SCc2cc(=O)c3ccccc3[nH]2)s1	none
Cc1cccc(NC(=S)NC(=O)/C=C/c2ccco2)c1	G9a inh 25.1µM, HP1b binding inh inconclusive, BAZ2B block 44.7µM, JMJD2A Tudor inh inconclusive
COc1cc(OC)cc(C2=Cc3ccccc3C(CC(=O)c3ccco3)N2c2ccc(-c3ccc(C(N)=O)cc3)cc2)c1 (configuration not stated)	none (no result: G9a inh, HP1b binding inh, BAZ2B block, JMJD2A Tudor inh)
